Laboratory results published in PubChem BioAssay (NCI).
The panel holds about 83,000 compounds, 20% with a hit somewhere; the sample as a whole holds those more often.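 Method: cells in 96-well plates; compound added at one concentration; 48 h incubation; percent growth measured; values under 10 scored active.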 The source made the active and inactive calls.

Tests used:
Experiment in all cases: NCI-60 one-dose screen, 48 h (100 = growth as untreated, 0 = no growth, -100 = all killed)
Details in all cases: 10 µM unless noted
RPMI-8226 leukemia = system: RPMI-8226 leukemia
OVCAR-8 ovarian = system: OVCAR-8 ovarian
OVCAR-5 ovarian = system: OVCAR-5 ovarian
OVCAR-4 ovarian = system: OVCAR-4 ovarian
SK-OV-3 ovarian = system: SK-OV-3 ovarian
IGROV1 ovarian = system: IGROV1 ovarian
OVCAR-3 ovarian = system: OVCAR-3 ovarian
HS 578T breast = system: HS 578T breast
NCI/ADR-RES ovarian = system: NCI/ADR-RES ovarian
T-47D breast = system: T-47D breast

SMILES | growth (RPMI-8226 leukemia) | growth (OVCAR-8 ovarian) | growth (OVCAR-5 ovarian) | growth (OVCAR-4 ovarian) | growth (SK-OV-3 ovarian) | growth (IGROV1 ovarian) | growth (OVCAR-3 ovarian) | growth (HS 578T breast) | growth (NCI/ADR-RES ovarian) | growth (T-47D breast)
Cc1ccc2c(c1)O/C(=C\c1ccc([N+](=O)[O-])o1)C2=O | -34.4% (active) | -4.7% (active) | 71.6% (inactive) | 5.62% (active) | 91.1% (inactive) | -17.3% (active) | -15% (active) | 106% (inactive) | 78.5% (inactive) | 41.4% (inactive)
N=c1ccn2c(n1)O[C@@H]1[C@@H](O)[C@H](CO)O[C@@H]12 | 94.4% (inactive) | 25.7% (inactive) | 81% (inactive) | 76.7% (inactive) | 61.7% (inactive) | 71.4% (inactive) | 87.5% (inactive) | 99% (inactive) | 41.6% (inactive) | 92.7% (inactive)
CCCCCCC(C)(O)c1ccccc1 (stereo not given) | 107% (inactive) | 115% (inactive) | 98.5% (inactive) | 110% (inactive) | 103% (inactive) | 122% (inactive) | 117% (inactive) | 117% (inactive) | 101% (inactive) | 101% (inactive)
Cc1scc2c1N(C(=O)CN1CCN(C)CC1)c1ccccc1NC2=O | 113% (inactive) | 102% (inactive) | 118% (inactive) | 101% (inactive) | 105% (inactive) | 108% (inactive) | 108% (inactive) | 112% (inactive) | 108% (inactive) | 102% (inactive)
CC1=CSC2=NCCN12 | 106% (inactive) | 112% (inactive) | 107% (inactive) | 103% (inactive) | 110% (inactive) | 108% (inactive) | 113% (inactive) | 110% (inactive) | 100% (inactive) | 109% (inactive)
Cn1c(=O)c2c(nc(Br)n2CCC(=O)Nc2ccc(F)cc2)n(C)c1=O | 101% (inactive) | 100% (inactive) | 94.7% (inactive) | 114% (inactive) | 83.6% (inactive) | 107% (inactive) | 125% (inactive) | 102% (inactive) | 101% (inactive) | 97.3% (inactive)
COc1ccc(/C=C/C(=O)Nc2cccnc2Nc2ccc(F)cc2)cc1 | 88.6% (inactive) | 92.7% (inactive) | 104% (inactive) | 91.1% (inactive) | 101% (inactive) | 117% (inactive) | 112% (inactive) | 103% (inactive) | 93.1% (inactive) | 87.7% (inactive)
COc1cc2c(cc1OCCCOc1ccc(-c3cc4ccccc4c4ccccc34)cc1)N=C[C@@H]1CCCN1C2=O | 0.228% (active) | -6.49% (active) | -69.5% (active) | -77.1% (active) | -19.3% (active) | -72.3% (active) | -48.4% (active) | -15.3% (active) | -46.1% (active) | -66.4% (active)
O=C(Nc1nc2ccccc2s1)c1cc(-c2ccc(F)cc2)n2nc(-c3ccccc3)cc2n1 | 50.9% (inactive) | 56.1% (inactive) | 64.7% (inactive) | -24.7% (active) | 35% (inactive) | 78% (inactive) | 20.3% (inactive) | 59.7% (inactive) | 61.8% (inactive) | 45.4% (inactive)
CCOC(=O)c1c(NC(=O)C2CCCCC2C(=O)O)sc2c1CCCC2 (stereo not given) | 105% (inactive) | 96.7% (inactive) | 106% (inactive) | 100% (inactive) | 97.9% (inactive) | 105% (inactive) | 106% (inactive) | 103% (inactive) | 106% (inactive) | 103% (inactive)
